Legend:
Assay in all cases: log2 ratio of Biotin-Ahx-Ub-VS probe labelling (fragment/DMSO); higher = less target engagement (more negative = stronger competition), active = hit call of the paper (q ≤ 0.05, log2 ratio ≤ -1)
Conditions in all cases: compound concentration: 200 uM; treatment time: 3 h
[1] = molecular target: T1, ALG13 (UniProt Q9NP73)
T1 sequence (whole entry): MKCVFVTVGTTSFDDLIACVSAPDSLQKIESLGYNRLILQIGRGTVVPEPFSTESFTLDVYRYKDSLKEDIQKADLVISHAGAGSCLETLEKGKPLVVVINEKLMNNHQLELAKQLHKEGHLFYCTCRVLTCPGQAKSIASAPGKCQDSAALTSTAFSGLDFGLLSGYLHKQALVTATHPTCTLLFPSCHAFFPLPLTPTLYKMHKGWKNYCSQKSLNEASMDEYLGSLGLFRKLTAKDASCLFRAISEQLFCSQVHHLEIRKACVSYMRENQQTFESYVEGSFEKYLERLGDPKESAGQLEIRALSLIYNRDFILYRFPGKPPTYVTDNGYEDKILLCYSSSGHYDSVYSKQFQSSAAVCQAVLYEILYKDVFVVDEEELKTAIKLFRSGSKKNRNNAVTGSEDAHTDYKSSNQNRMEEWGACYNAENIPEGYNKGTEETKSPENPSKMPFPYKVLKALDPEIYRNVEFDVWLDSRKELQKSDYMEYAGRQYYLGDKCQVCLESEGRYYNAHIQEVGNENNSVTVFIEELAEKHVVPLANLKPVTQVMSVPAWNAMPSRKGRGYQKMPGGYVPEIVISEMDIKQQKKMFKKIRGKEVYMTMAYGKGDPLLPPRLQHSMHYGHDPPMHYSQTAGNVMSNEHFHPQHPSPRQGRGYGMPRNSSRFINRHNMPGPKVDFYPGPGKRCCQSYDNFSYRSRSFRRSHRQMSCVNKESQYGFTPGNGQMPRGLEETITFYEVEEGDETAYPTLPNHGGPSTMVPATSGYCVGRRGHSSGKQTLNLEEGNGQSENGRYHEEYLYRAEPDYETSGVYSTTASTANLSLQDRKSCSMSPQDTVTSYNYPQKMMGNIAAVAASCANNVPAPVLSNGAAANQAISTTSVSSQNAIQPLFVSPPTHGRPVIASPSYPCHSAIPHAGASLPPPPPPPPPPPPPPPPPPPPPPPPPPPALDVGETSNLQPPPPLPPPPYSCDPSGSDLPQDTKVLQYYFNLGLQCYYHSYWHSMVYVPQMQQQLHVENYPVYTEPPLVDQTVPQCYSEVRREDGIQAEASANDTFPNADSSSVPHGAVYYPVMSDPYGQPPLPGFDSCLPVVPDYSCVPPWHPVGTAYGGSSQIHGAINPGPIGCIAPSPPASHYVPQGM
How it was run: (§1)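 Using Biotin-Ahx-Ub-VS at 0.5 µM final for 1 h, DUBs were labelled in HEK293T lysate (495 µg per sample) that had first been treated in triplicate with fragment at 200 µM or vehicle for 3 h. NeutrAvidin enrichment, LysC and trypsin digestion and diaPASEF LC-MS/MS followed. Spectronaut label-free quantities were global-median-normalised. Values are average log2 fragment/vehicle ratios by unpaired t-test, using proteins with ≥2 unique peptides.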

[2] = molecular target: ATXN3 (UniProt P54252)
How it was run: as §1

[3] = molecular target: T2, BAP1 (UniProt Q92560)
T2 sequence (whole entry): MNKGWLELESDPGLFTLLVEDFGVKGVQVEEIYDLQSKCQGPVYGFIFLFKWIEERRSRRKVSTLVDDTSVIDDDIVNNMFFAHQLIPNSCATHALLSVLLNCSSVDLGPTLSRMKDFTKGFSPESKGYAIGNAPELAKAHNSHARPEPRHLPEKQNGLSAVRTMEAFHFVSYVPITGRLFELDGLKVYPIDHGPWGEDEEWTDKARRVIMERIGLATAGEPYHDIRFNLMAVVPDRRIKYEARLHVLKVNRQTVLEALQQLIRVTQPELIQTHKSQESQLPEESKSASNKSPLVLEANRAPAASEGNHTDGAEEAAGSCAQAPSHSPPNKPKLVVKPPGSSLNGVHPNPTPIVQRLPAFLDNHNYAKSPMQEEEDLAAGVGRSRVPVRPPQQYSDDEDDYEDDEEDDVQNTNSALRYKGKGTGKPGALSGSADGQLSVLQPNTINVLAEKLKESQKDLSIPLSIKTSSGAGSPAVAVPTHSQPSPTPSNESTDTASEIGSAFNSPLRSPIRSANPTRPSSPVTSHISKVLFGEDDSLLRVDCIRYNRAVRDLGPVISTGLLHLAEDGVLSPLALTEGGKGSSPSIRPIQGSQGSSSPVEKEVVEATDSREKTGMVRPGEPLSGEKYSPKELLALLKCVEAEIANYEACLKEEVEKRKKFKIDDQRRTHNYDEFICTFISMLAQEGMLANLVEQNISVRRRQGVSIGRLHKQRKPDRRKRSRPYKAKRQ
How it was run: as §1

[4] = molecular target: EIF3F (UniProt O00303)
How it was run: as §1

[5] = molecular target: EIF3H (UniProt O15372)
How it was run: as §1

[6] = molecular target: T3, FAM105A (UniProt Q9NUU6)
T3 sequence (whole entry): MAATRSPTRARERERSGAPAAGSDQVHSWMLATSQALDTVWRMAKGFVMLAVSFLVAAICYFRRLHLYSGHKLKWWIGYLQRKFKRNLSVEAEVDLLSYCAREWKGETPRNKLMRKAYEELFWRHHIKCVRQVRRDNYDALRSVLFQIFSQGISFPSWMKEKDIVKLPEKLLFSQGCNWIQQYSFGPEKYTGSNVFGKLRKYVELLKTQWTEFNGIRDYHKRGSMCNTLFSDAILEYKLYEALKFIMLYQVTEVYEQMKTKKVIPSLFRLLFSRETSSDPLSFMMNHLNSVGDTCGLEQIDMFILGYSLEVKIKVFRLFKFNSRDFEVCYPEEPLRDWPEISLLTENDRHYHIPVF
How it was run: as §1

[7] = molecular target: OTUB1 (UniProt Q96FW1)
How it was run: as §1

[8] = molecular target: T4, OTUD4 (UniProt Q01804)
T4 sequence (whole entry): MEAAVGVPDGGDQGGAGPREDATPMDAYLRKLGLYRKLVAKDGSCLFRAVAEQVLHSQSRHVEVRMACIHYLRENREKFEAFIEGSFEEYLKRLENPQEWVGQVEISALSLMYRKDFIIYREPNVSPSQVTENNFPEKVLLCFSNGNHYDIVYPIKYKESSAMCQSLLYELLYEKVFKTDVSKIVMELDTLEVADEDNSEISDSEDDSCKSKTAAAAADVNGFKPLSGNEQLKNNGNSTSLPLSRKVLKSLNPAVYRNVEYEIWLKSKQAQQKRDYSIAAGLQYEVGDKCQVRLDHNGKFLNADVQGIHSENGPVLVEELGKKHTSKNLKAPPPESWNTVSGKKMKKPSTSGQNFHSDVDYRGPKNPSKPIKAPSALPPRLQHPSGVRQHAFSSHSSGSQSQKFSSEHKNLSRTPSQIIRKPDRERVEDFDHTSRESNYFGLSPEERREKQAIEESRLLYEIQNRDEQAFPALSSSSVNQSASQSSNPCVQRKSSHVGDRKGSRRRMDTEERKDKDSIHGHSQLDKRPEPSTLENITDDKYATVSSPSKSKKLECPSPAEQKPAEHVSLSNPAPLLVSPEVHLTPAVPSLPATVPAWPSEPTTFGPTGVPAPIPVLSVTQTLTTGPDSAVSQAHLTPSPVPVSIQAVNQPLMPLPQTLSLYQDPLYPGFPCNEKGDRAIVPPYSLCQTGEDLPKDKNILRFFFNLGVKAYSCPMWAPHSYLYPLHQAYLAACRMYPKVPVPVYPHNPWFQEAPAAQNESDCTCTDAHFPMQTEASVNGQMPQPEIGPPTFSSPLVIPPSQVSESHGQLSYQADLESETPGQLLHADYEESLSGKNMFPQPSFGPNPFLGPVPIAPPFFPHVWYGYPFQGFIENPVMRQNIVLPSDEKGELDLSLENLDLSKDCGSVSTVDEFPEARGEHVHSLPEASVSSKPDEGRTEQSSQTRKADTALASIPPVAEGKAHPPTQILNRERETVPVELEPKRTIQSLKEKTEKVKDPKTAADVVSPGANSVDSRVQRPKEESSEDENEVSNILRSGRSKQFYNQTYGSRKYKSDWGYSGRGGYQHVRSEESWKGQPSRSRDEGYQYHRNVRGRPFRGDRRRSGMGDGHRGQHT
How it was run: as §1

[9] = molecular target: T5, OTUD5 (UniProt Q96G74)
T5 sequence (whole entry): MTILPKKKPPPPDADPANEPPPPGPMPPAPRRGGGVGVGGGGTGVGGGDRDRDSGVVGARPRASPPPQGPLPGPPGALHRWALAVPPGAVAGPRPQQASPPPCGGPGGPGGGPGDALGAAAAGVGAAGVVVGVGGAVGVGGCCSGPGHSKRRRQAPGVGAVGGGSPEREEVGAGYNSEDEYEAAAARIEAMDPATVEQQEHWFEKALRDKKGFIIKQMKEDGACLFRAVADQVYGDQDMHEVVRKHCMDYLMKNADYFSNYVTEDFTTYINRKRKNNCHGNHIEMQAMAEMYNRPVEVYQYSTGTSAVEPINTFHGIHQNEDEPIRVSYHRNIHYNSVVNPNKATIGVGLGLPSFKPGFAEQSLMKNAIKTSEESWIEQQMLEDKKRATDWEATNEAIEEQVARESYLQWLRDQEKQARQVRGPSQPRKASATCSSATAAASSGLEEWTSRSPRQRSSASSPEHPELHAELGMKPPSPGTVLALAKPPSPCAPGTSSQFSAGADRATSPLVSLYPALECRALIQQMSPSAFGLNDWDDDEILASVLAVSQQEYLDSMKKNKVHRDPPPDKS
How it was run: as §1

Measured: log2 ratio of Biotin-Ahx-Ub-VS probe labelling

EIF3H, sequence (O15372 whole entry): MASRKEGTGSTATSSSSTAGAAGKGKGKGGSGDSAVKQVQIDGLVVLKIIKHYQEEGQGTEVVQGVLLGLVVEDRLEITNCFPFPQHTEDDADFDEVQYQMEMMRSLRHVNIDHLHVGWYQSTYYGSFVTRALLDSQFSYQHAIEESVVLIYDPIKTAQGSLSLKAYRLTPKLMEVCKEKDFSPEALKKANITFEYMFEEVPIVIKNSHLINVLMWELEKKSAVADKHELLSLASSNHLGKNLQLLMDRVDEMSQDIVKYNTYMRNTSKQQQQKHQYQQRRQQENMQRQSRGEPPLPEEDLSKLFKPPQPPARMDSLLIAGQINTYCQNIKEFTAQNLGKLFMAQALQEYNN
OTUB1, sequence (Q96FW1 whole entry): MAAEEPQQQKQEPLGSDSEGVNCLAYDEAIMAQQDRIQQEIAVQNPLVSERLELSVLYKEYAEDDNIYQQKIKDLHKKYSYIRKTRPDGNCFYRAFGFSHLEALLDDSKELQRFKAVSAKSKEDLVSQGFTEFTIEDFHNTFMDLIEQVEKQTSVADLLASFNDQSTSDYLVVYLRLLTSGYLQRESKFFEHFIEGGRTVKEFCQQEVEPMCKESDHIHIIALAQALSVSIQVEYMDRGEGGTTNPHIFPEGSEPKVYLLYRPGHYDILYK
EIF3F, sequence (O00303 whole entry): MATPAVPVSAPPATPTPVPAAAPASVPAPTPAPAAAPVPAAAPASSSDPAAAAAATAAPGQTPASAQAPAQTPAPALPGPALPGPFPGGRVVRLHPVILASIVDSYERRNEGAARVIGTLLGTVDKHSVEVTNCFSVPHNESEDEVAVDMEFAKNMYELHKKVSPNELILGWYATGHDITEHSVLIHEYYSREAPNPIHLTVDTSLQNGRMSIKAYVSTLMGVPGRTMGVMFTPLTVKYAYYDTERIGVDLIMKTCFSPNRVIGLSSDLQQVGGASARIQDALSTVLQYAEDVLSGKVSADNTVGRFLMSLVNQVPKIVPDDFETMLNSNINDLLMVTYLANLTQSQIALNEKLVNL
ATXN3, sequence (P54252 whole entry): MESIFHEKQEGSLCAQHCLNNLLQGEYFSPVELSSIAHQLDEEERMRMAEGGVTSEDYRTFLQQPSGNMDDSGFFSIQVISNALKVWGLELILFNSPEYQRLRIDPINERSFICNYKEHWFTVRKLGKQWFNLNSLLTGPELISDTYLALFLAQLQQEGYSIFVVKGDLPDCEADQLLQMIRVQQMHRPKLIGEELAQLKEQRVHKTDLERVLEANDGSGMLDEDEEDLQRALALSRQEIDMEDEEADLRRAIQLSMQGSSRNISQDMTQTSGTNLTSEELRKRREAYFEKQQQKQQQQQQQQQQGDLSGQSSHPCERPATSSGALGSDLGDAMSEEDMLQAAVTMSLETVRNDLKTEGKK

O=C(CCl)NCCC1=CCCCC1
inactive: [1] 0.121 | [2] -0.135 | [3] -0.56 | [4] -0.0695 | [5] 0.0525 | [6] -0.125 | [7] 0.147 | [8] -0.135 | [9] -0.0425

Reference: the supplement of paper PMC11732987, “Enantioselective OTUD7B fragment discovery through chemoproteomics screening and high-throughput optimisation” (Communications Chemistry, 2025)
